The nature of experiment [1]: ATG_GLI_CIS: Attagene CIS-FACTORIAL HepG2 Assay for human Zinc Finger Protein GLI1 (AID 2282945). Particulars: HepG2, Attagene cis-factorial reporter mRNA, GLI element; actives raise or lower the signal. A digest of the protocol: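 HepG2 cells transiently transfected with cis-promoter multiplexed reporter units report endogenous transcription factor activity. After 24 h chemical exposure, reporter mRNA was quantified by RT-PCR, 6-FAM labelling, HpaI digestion and capillary electrophoresis, with bidirectional fitting against DMSO.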

For experiment [2], the target named is Bile acid receptor (Homo sapiens) (UniProt Q96RI1). In words: ATG_IR1_CIS: Attagene CIS-FACTORIAL HepG2 Assay for human Nuclear Receptor Subfamily 1 Group H Member 4 (NR1H4), IR1 submotif (AID 2282946). Particulars: IR1 reporter transcription, actives raise or lower the signal. A digest of the protocol: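 Readout: reporter transcript levels by RT-PCR with fluorescent capillary electrophoresis, from HepG2 cells transiently transfected with multiplexed cis-regulated reporters and dosed 24 h. Gain- or loss-of-signal fitted versus DMSO negative control.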
Bile acid receptor (Homo sapiens), sequence (Q96RI1 whole entry, looked up): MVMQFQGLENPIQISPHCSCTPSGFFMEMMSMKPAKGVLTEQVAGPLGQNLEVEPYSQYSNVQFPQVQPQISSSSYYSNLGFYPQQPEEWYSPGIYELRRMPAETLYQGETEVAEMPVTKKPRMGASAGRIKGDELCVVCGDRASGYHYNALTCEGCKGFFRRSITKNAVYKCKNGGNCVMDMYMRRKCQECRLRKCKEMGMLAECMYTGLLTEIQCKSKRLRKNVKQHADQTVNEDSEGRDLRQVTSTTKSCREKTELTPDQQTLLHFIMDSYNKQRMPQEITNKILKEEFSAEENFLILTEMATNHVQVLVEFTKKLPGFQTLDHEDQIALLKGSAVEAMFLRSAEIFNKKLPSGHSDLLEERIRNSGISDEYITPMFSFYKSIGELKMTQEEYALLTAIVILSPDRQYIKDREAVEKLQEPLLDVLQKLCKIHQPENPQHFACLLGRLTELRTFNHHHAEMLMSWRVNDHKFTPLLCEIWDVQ

Experiment [3] is described as follows: ATG_GRE_CIS: Attagene CIS-FACTORIAL HepG2 Assay for human Glucocorticoid Response Elements (GRE) (AID 2282947). Particulars: HepG2 GRE cis-reporter, Attagene multiplex mRNA; actives raise or lower the signal. In a few lines:
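HepG2, transient cis-reporter transfection, 24 h. Reporter mRNA: RT-PCR then CE, fluorescence. Fit both directions vs DMSO.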

Experiment [4] is described as follows: ATG_ISRE_CIS: Attagene CIS-FACTORIAL HepG2 Assay for human Interferon Regulatory Factor 1 (IRF1) binding to an Interferon-Stimulated Response Element (ISRE) (AID 2282948). Particulars: HepG2 ISRE cis-reporter (Attagene), mRNA transcription readout; actives raise or lower the signal. In a few lines:
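Endogenous transcription factor activity read as reporter transcript abundance via RT-PCR and capillary electrophoresis. HepG2 cells transiently transfected, 24 h chemical exposure. Gain or loss fitted against DMSO baseline.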

Experiment [5] can be described thus: ATG_M_32_CIS: Attagene CIS-FACTORIAL HepG2 Assay for M32 Transcription Factor (Internal Marker) (AID 2282949).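 Also: background control marker of the multiplexed CIS panel rather than a real target.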 Particulars: HepG2 Attagene cis-factorial M32 reporter, mRNA; actives raise or lower the signal. In a few lines: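 Transient MRTU transfection of HepG2; 24 h compound treatment; TriZol RNA, oligo(dT) RT, reporter PCR, 6-FAM primer extension, HpaI cut, CE. Gain/loss of signal vs DMSO.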

A short description of experiment [6]: ATG_M_06_CIS: Attagene CIS-FACTORIAL HepG2 Assay for M06 Transcription Factor (Internal Marker) (AID 2282950). Particulars: HepG2 Attagene CIS-FACTORIAL M06 internal marker reporter; actives raise or lower the signal. A digest of the protocol: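 One of many multiplexed endpoints: HepG2 reporter mRNA after 24 h dosing, detected by RT-PCR and capillary electrophoresis fluorescence; gain or loss of signal analysed against DMSO.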

In experiment [7] the target is Hypoxia-inducible factor 1-alpha (Homo sapiens) (UniProt Q16665). Nature of the experiment: ATG_HIF1a_CIS: Attagene CIS-FACTORIAL HepG2 Assay for human Hypoxia Inducible Factor 1 (HIF1A) (AID 2282951). Particulars: HepG2 Attagene cis-factorial HIF1a reporter transcription; actives raise or lower the signal. In a few lines:
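Endogenous-TF cis reporter readout, human HepG2 cells, 24 h incubation; mRNA detected via RT-PCR and capillary electrophoresis fluorescence; DMSO-normalised bidirectional fitting.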

Experiment [8] has as its target Hepatocyte nuclear factor 6 (Homo sapiens) (UniProt Q9UBC0). In words: ATG_HNF6_CIS: Attagene CIS-FACTORIAL HepG2 Assay for human Hepatocyte Nuclear Factor 6 (HNF6) (AID 2282952). Particulars: HepG2 Attagene cis-factorial HNF6 reporter transcription; actives raise or lower the signal. In a few lines:
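Activity values derive from bidirectional fitting against DMSO of reporter mRNA levels, measured by capillary electrophoresis of labelled RT-PCR products from HepG2 cells exposed 24 h.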

Experiment [9] deals with Heat shock factor protein 1 (Homo sapiens) (UniProt Q00613). Nature of the experiment: ATG_HSE_CIS: Attagene CIS-FACTORIAL HepG2 Assay for human Heat Shock Transcription Factor 1 (HSE) (AID 2282953). Particulars: HepG2 HSE cis-reporter, Attagene RNA transcription; actives raise or lower the signal. A digest of the protocol:
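Using HepG2 with transfected cis-driven reporter constructs, compound effects on endogenous factor activity are scored as reporter mRNA change at 24 h. Detection: RT-PCR, HpaI digestion, capillary electrophoresis; bidirectional fitting to DMSO.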

A short description of experiment [10]: ATG_MRE_CIS: Attagene CIS-FACTORIAL HepG2 Assay for human Metal Responsive Element (MRE) (AID 2282954). Particulars: HepG2 MRE cis-reporter transcription, Attagene multiplex; actives raise or lower the signal. In a few lines: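 Readout: capillary electrophoresis of 6-FAM-labelled, HpaI-digested RT-PCR reporter products. System: HepG2 cells carrying transient multiplexed cis reporters, dosed 24 h. Analysis: bidirectional fit, DMSO baseline.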

Where “and” joins values, the source holds several entries; their conditions need not be identical. Identical values can stand only once. Some compounds were tested as several samples or in several runs, with calls that do not always agree. Calls of active or inactive are those of the source. The calls were made as follows: active = hit-call score of the fitted dose curve at least 0.9, where 1 is the maximum; inactive = score below 0.9.

Heat shock factor protein 1 (Homo sapiens), sequence (Q00613 whole entry, looked up): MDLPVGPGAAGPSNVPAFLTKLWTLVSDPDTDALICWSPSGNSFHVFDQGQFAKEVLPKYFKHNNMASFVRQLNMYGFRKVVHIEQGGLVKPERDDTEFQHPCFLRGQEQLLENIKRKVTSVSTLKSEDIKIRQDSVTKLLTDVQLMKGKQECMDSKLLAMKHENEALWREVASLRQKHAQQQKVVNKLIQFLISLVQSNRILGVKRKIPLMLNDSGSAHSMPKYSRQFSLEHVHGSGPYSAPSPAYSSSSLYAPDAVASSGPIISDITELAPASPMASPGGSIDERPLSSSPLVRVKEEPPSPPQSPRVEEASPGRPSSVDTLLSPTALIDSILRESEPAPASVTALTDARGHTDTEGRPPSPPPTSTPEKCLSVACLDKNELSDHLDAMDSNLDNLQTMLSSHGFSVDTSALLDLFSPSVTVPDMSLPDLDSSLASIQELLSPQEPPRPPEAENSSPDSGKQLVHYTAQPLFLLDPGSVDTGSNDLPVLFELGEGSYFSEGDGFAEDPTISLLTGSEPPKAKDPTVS
Hypoxia-inducible factor 1-alpha (Homo sapiens), sequence (Q16665 whole entry, looked up): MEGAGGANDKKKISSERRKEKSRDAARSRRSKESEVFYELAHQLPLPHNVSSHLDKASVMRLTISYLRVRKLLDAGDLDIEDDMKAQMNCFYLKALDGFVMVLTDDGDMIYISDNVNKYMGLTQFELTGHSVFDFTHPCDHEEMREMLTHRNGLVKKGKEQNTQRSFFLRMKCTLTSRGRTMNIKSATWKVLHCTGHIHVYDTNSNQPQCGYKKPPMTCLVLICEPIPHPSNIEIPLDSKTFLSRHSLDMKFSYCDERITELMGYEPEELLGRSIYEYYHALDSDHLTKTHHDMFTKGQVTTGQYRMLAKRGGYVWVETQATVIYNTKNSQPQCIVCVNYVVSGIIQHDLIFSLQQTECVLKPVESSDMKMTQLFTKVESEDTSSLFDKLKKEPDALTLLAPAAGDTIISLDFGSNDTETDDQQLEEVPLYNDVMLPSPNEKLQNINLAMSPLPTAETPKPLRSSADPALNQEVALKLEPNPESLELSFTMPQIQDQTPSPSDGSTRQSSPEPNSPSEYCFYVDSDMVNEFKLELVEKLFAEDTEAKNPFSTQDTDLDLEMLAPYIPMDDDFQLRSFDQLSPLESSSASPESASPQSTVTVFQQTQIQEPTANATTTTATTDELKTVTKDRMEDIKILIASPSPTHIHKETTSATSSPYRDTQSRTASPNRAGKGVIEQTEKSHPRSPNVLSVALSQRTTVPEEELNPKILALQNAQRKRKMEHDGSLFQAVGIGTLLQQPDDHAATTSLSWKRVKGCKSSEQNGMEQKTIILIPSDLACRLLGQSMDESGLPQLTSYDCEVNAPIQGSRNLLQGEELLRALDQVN
Hepatocyte nuclear factor 6 (Homo sapiens), sequence (Q9UBC0 whole entry, looked up): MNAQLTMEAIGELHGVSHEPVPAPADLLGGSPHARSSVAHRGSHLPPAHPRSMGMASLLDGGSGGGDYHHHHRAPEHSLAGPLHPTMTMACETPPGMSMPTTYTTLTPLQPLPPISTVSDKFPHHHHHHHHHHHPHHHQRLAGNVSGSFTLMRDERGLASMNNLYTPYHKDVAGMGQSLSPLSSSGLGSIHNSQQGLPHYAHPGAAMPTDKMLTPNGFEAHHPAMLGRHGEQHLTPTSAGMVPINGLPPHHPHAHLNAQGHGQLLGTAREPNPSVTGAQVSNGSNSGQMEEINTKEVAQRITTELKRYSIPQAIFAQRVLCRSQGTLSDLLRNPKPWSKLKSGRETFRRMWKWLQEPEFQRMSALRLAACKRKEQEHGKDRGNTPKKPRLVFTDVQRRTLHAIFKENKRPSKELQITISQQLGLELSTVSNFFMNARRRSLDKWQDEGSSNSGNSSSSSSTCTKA

With `C1=COCCC1`, the molecule was classed as inactive in experiment [1], in experiment [2], in [3], in [4], in [5] and in experiment [6]. Moreover, the result in experiment [7], in experiment [8], in [9] and in experiment [10] was inactive.

On to `C=CCOCC(O)CO` (centres undefined), for which the molecule was classed as inactive in experiment [1], in experiment [2], in [3], in experiment [4], in experiment [5] and in experiment [6]. The call in experiment [7], in experiment [8], in [9] and in experiment [10] was inactive.

Broadly, the AC50 is the concentration at which the activity in the assay is half-maximal. As to `O=C(c1ccc(OCCN2CCCCC2)cc1)c1c(-c2ccc(O)cc2)sc2cc(O)ccc12`, the AC50 was 11.1 µM (active) and 15.2 µM (active) in [1]; 20.2 µM (active) in [3]; 11.1 µM (active) and 17 µM (active) and 14.8 µM (active) in experiment [4]; 11.1 µM (active) and 21.4 µM (active) in experiment [8]; 17.2 µM (active) and 17.7 µM (active) and 19.8 µM (active) in [9]; 15.8 µM (active) [middle of 4 runs] in [10]. For the same molecule, the call in experiment [1], in experiment [3], in experiment [4], in experiment [5], in [6] and in [8] was inactive. Besides, the molecule was classed as inactive in experiment [9] and in experiment [10].

Take `O=S1(=O)CC(Cl)(Cl)C(Cl)(Cl)C1`: the result in experiment [1], in experiment [3], in experiment [5], in [6], in experiment [7] and in [8] was inactive. In addition, the molecule was classed as inactive in experiment [9]. In addition, the AC50 in experiment [2] was 5.49 µM (active); in [4] it was 1.37 µM (active); in [10], 6.29 µM (active).

Consider `CCC=C(C)C=O`, for which the call in experiment [1], in experiment [2], in experiment [3], in experiment [4], in experiment [5] and in experiment [6] was inactive. The molecule was classed as inactive in experiment [7], in [8] and in experiment [9].

Take `O=C1OC2(c3ccc(O)cc3Oc3cc(O)ccc32)c2ccccc21`: the molecule was classed as inactive in experiment [1], in experiment [2], in [3], in experiment [4], in experiment [5] and in experiment [6]. Moreover, the call in experiment [7], in experiment [8] and in experiment [9] was inactive.

With `CCCCCC(=O)O[C@]1(C(C)=O)CC[C@H]2[C@@H]3CCC4=CC(=O)CC[C@]4(C)[C@H]3CC[C@@]21C`, the AC50 in experiment [1] is 57.7 µM (active); in [3] it was 55.1 µM (active); in [4] it was 16.3 µM (active); in experiment [7], 33.2 µM (active); in experiment [9] it was 32 µM (active); in experiment [10] it was 13 µM (active). Moreover, the result in experiment [2], in experiment [5], in experiment [6] and in experiment [8] was inactive.

For the molecule `CC(O)COCC(C)O` (centres undefined), the molecule was called inactive in [1], in experiment [2], in experiment [3], in experiment [4], in experiment [5] and in experiment [6]. Besides, the molecule was classed as inactive in [7], in experiment [8], in [9] and in experiment [10].

For `CCCc1ccc(O)cc1`, the molecule was classed as inactive in [1], in [2], in [3], in [4], in [5] and in experiment [6]. Also, the call in experiment [7], in experiment [8], in experiment [9] and in experiment [10] was inactive.

`CC(=O)CC(=O)N(C)C`: the outcome in [1], in experiment [2], in [3], in [4], in experiment [5] and in experiment [6] was inactive. In addition, the result in [7], in experiment [8], in experiment [9] and in experiment [10] was inactive.

Consider `C=CCOC(=O)/C=C\C(=O)OCC=C`, for which the molecule was classed as inactive in experiment [1], in [2], in experiment [3], in experiment [5] and in experiment [6]. The AC50 in experiment [4] is 19.7 µM (active); in experiment [7], 18.6 µM (active); in experiment [8] it was 28 µM (active); in [9] it was 164 µM (active); in [10], 39.5 µM (active).

For the molecule `NC(=O)c1cccnc1`, the outcome in experiment [1], in [2], in experiment [3], in [4], in [5] and in experiment [6] was inactive. Also, the outcome in experiment [7], in experiment [8], in experiment [9] and in [10] was inactive.

In the case of `CC1=C(C=O)C(C)(C)CCC1`, the outcome in experiment [1], in experiment [2], in experiment [3], in experiment [4], in experiment [5] and in experiment [6] was inactive. Also, the outcome in [7], in experiment [8], in experiment [9] and in experiment [10] was inactive.

Regarding `CC(C)C(=O)OCC=Cc1ccccc1`, the result in experiment [1], in experiment [2], in experiment [3], in [4], in experiment [5] and in experiment [6] was inactive. Besides, the outcome in experiment [7], in experiment [8], in experiment [9] and in experiment [10] was inactive.

In the case of `CC(C)OB(OC(C)C)OC(C)C`, the call in experiment [1], in [2], in experiment [3], in experiment [4], in experiment [5] and in [6] was inactive. In addition, the molecule was called inactive in experiment [7], in experiment [8], in [9] and in experiment [10].

For `CCC(=O)OCC=Cc1ccccc1`, the call in [1], in experiment [2], in experiment [3], in experiment [4], in experiment [5] and in [6] was inactive. The result in [7], in [8] and in experiment [9] was inactive.

`CC(C)(O)CCc1ccccc1`: the molecule was classed as inactive in experiment [1], in experiment [2], in experiment [3], in [4], in experiment [5] and in [6]. The outcome in [7], in [8] and in [9] was inactive.

`c1ccc(Cc2ccccc2)cc1`: the result in experiment [1], in experiment [2], in experiment [3], in experiment [4], in experiment [5] and in experiment [6] was inactive. Moreover, the outcome in experiment [7], in experiment [8] and in [9] was inactive.

Regarding `O=C1OCc2ccccc21`, the call in experiment [1], in experiment [2], in experiment [3], in [4], in [5] and in experiment [6] was inactive. Besides, the outcome in [7], in [8], in experiment [9] and in experiment [10] was inactive.

As for `C=CC(C)(CCC=C(C)C)OC(=O)CC` (centres undefined), the molecule was called inactive in [1], in experiment [2], in [3], in experiment [4], in [5] and in experiment [6]. Moreover, the molecule was classed as inactive in [7], in [8], in experiment [9] and in experiment [10].

For `CCCCC/C=C\C=C\C(=O)OCC`, the AC50 in experiment [1] was 64 µM (active); in [2] it was 79.6 µM (active); in [4] it was 56.3 µM (active); in experiment [7], 78.5 µM (active); in [9], 46.7 µM (active); in [10], 55.1 µM (active). Further, the call in experiment [3], in experiment [5], in experiment [6] and in experiment [8] was inactive.

For `C=C/C(C)=C/C/C=C(\C)CCC=C(C)C`, the molecule was called inactive in experiment [1], in experiment [2], in experiment [3], in experiment [4], in [5] and in experiment [6]. The molecule was classed as inactive in [7], in experiment [8], in experiment [9] and in [10].

With `CN(C)c1ccc(C=O)cc1`, the molecule was classed as inactive in [1], in experiment [2], in experiment [3], in experiment [4], in [5] and in experiment [6]. In addition, the molecule was called inactive in experiment [7], in experiment [8], in experiment [9] and in experiment [10].

In the case of `O=C1CCC(=O)N1`, the outcome in experiment [1], in experiment [2], in [3], in experiment [4], in experiment [5] and in experiment [6] was inactive. Also, the molecule was classed as inactive in [8], in [9] and in [10]. The AC50 in [7] was 28.2 µM (active).

Source of the values: PubChem BioAssay (EPA / NIEHS).
